Data on 23 compounds can be found in PubChem BioAssay AID2158 (National Center for Advancing Translational Sciences (NCATS), 2009).

Where “and” joins values, the source holds several entries; their conditions need not be identical. Identical values can stand only once. Inconclusive results are not listed. A number with no mark means an inactive call. Calls of active or inactive are those of the source. Calls follow the shape of the dose curve; as a rule, active = well fitted inhibition curve with a large enough effect; inconclusive = small, poorly fitted or top-dose-only effect; inactive = no such curve, though single readings can be large or run the other way.
Potency is read from the fitted curve at half-maximal effect.

The target of this assay is Cruzipain (Trypanosoma cruzi) (UniProt P25779). The assay can be described thus: Confirmation qHTS Assay for Inhibitors of Cruzain. Also: nearly all actives have a fitted effect of over 40% in size.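 As to activity change, negative = inhibition: plate controls were uninhibited enzyme control for no effect and buffer wells lacking enzyme for full effect.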 As to conditions: purified cruzain, Z-FR-AMC fluorescence, 0.01% Triton. The essentials: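 Purified cruzain, 1.5 nM, pre-incubated 15 min at room temperature with compound in 100 mM sodium acetate pH 5.5, 5 mM DTT, 0.01% Triton X-100. Then 2 uM Z-FR-AMC added; AMC fluorescence (ex 360/em 450 nm) increase over 60 s gave reaction progress.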
Chain of Cruzipain (Trypanosoma cruzi) (P25779 123-467 limits assumed): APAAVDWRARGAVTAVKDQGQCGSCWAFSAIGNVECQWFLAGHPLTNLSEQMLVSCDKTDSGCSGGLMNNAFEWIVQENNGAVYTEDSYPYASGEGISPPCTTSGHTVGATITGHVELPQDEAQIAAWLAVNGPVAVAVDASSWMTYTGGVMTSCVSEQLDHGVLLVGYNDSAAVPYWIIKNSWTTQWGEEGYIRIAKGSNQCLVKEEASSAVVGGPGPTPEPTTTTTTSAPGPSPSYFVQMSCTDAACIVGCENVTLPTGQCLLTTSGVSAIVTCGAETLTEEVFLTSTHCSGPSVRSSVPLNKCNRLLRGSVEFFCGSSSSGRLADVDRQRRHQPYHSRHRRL
As for `CCOc1ccc(-c2cc3nc(C4CCN(C(=O)OC(C)(C)C)CC4)c(C(=O)O)cn3n2)cc1`, the activity change, negative = inhibition was -33%.

Turning to `COc1ccccc1CCNC(=O)CNC(=O)Cc1cccc2ccccc12`, the activity change, negative = inhibition is 5.36%.

In the case of `Cc1ccccc1OCCCCn1c(CCNC(=O)C2CCCCC2)nc2ccccc21`, the Potency was 0.562 µM (active).

As for `O=C(Cc1nnc(-c2nc3ccccc3[nH]2)o1)Nc1cc(C(F)(F)F)ccc1Cl`, the activity change, negative = inhibition was -0.284%.

For `CCN(CC)c1nc(C#N)nc(OC)n1`, the Potency was 7.08 µM (active).

In the case of `COC(=O)CCC(C)C1CCC2C3CC[C@H]4CC(O)CC[C@@]4(C)C3CC(O)[C@]12C` (stereo partly drawn), the activity change, negative = inhibition is -8.27%.

As to `N#Cc1nc(Nc2cc(F)cc(Cl)c2)nc(NC2CCCC2)n1`, the Potency was 0.141 µM (active).

Turning to `COc1ccc(-c2nc3c(=O)n(C)c(=O)nc-3n(C)n2)cc1`, the Potency was 1.26 µM (active).

As for `COc1cc(NC(=O)C(OC(=O)CNC(=O)c2ccccc2)c2ccccc2)cc(OC)c1` (stereo not drawn), the Potency was 25.1 µM (active).

Regarding `O=C(CNC(=O)c1cccc2ccccc12)OC(C(=O)Nc1cc(C(F)(F)F)ccc1Cl)c1ccccc1` (stereo not drawn), the Potency is 12.6 µM (active).

As for `C(/Oc1ccccc1)=C1\Nn2c(nnc2-c2cc(-c3ccccc3)n[nH]2)S1`, the activity change, negative = inhibition is -9.74% and -7.34%.

`C=CCn1c(SCC(=O)Nc2cc3oc4ccccc4c3cc2OC)nnc1-c1cnccn1`: the activity change, negative = inhibition was -11.8%.

As to `COc1ccc2[nH]c(=O)c(CN(Cc3nnnn3Cc3ccco3)C3CCCCC3)cc2c1`, the Potency is 14.1 µM (active).

In the case of `Cc1ccccc1OCC(=O)NCC(=O)OCC(=O)c1ccc(Br)cc1`, the Potency is 35.5 µM (active).

On to `COc1nc(C#N)nc(N2CCCCC2)n1`, for which the Potency is 2.82 µM (active).

On to `N#Cc1nc(Nc2cccc([N+](=O)[O-])c2)nc(NC2CCCC2)n1`, for which the Potency is 0.0631 µM (active).

With `Cc1ccc(C(=O)COC(=O)CNC(=O)COc2ccccc2C)cc1C`, the Potency was 14.1 µM (active).

With `Cc1oc(=O)c(NC(=O)c2cccc(Cl)c2)cc1C(=O)c1ccccc1`, the activity change, negative = inhibition is -24.6%.

`CCc1ccc(NC(=O)Cn2c(SCc3ccc(C)cc3)nc3ccncc32)cc1`: the activity change, negative = inhibition is -7.51%.

On to `O=C(CNC(=O)c1ccccc1)NCC(=O)OCC(=O)c1ccc2ccccc2c1`, for which the activity change, negative = inhibition is 21.1%.

As to `Cn1nc(-c2cccnc2)nc2c(=O)n(C)c(=O)nc1-2`, the Potency was 1.12 µM (active).

With `CCc1ccc(-c2nc3c(=O)n(C)c(=O)nc-3n(CC)n2)cc1`, the Potency is 2.51 µM (active).

On to `Cc1cccc(C)c1OCCCn1c(CCNC(=O)C2CCCCC2)nc2ccccc21`, for which the Potency is 1.26 µM (active) and 1.58 µM (active).
